Screens (PubChem)
Hits are enriched below; roughly 2.2% of the tested compounds scored in any of these assays.
NPR2 activator: GC-B (human) receptor activation. P20594. HEK293-GC-B cells, CNP EC30, cGMP TR-FRET; 0% at EC30 CNP, 100% saturating CNP. activation, % at 10 µM. 370,000 tested, 0.11% active;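 active = activation at 10 µM reaching about 35% in either raw or pattern-adjusted values, limit read from the data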
NPR1 activator: GC-A (human) enzyme activation; P16066; HEK293 GC-A cells, cGMP TR-FRET, EC30 ANP; 0% at EC30 ANP, 100% saturating ANP; activation, % at 10 µM; 370,000 tested, 0.14% active; AID 1671463; in the data active = activation above about 40%
KLK7 zymogen act: proKLK7 (human) activation, primary screen; P49862; purified proKLK7, EDANS-DABCYL substrate fluorescence; 100% is mature enzyme control, 0% vehicle; activation, % at 7 µM; 370,000 tested, 0.9% active;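 active = activation above the mean of all tested compounds plus 3 SD, computed per campaign excluding outliers beyond control limits, cut at about 13% in these data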
ADAM10 inh: inhibitors of human ADAM10 | O14672 | recombinant ADAM10, EDANS/DABCYL FRET peptide cleavage, 3 h | inhibition, % at 7 µM | 370,000 tested, 0.62% active;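 active = inhibition above a per-campaign cutoff equal to the mean of compounds falling between control-based bounds plus 3 SD, cut at about 20% in these data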
ADAM17 inh: inhibitors of human ADAM17 | recombinant ADAM17, EDANS/DABCYL FRET peptide cleavage | 370,000 tested, 0.83% active | P78536 | inhibition, % at 6.95 µM;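 active = inhibition above the mean of compounds lying between control limits plus 3 SD, set per campaign, cut at about 8.5% in these data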
Numbers stand for hits; n = inactive; x = no result shown.

SMILES | NPR2 activator | NPR1 activator | KLK7 zymogen act | ADAM10 inh | ADAM17 inh
Cc1ccc(/C=C/C(=O)c2ccccc2O)cc1 | n | n | n | n | n
CCOC(=O)c1ccc(N2C(=O)c3n[nH]c(C)c3C2c2ccco2)cc1 (configuration not stated) | n | n | n | n | n
CC(C)C[C@H](NC(=O)c1nc[nH]c1C(=O)N[C@@H](CC(C)C)C(=O)OC(C)(C)C)C(=O)OC(C)(C)C | n | n | n | n | 9.5
COCCN=c1scc(-c2cccs2)n1/N=C/c1ccc(O)c(O)c1O | n | n | n | 24 | 14
CC(C)NC(=O)Nc1ccc2c(c1)C(=O)N([C@H](C)CO)C[C@H](C)[C@@H](CN(C)C(=O)Nc1ccccc1)O2 | n | n | n | n | n
COc1ccc(C)cc1NC(=O)CSc1nnc(COc2ccccc2)n1Cc1ccco1 | n | n | n | n | n
O=C1OCCC1Sc1nnc(-c2cccc(Br)c2)o1 (configuration not stated) | 37.3 | 60.2 | n | n | n
Cc1ccc(C2CC(=O)Oc3cc(O)ccc32)cc1 (configuration not stated) | n | 57.0 | n | n | n
CCN(CC)c1ccc(NC(=O)c2ccccc2)cc1S(=O)(=O)Nc1ccccc1OC | n | n | n | n | 9.4
CCOC(=O)CSc1ncnc2c1sc1nc(N3CCOCC3)c3c(c12)CCCC3 | 36.5 | n | n | n | n
O=C(Nc1ccccc1)N(Cc1ccccc1)CC(O)C(F)(F)F (configuration not stated) | n | n | n | n | n
OC(c1ccccc1)(c1ccccc1)C1CCN(CCCOc2ccc(OC(F)(F)F)cc2)CC1 | n | n | n | n | n
CN1CCN(C(c2ccc(Br)cc2)c2cc(Cl)c3cccnc3c2O)CC1 (configuration not stated) | n | n | n | 24.0 | 19.6
O=c1n(Cc2ccc(Cl)cc2)c2sc3c(c2c2ncnn12)CCCC3 | 49 | n | n | n | n
FC(F)(F)c1cc(CNC2CCC23CCC(c2ccccc2)CC3)ccc1Cl (configuration not stated) | n | n | x | n | n
CCOC(=O)CSc1cc(-c2ccccc2)nc2ncnn12 | 41.8 | n | n | n | n
CCCc1cc(=O)oc2cc(OCC(=O)N3CC[C@@]4(O)CCCC[C@H]4C3)ccc12 | n | n | n | n | n
Cc1ccc(S(=O)(=O)N2CCN(C(=O)c3cc4c(C)nn(-c5ccccc5C)c4s3)CC2)cc1 | n | n | n | 21.7 | 9.0
N#CC1=C(N)Oc2cc(O)ccc2C1c1ccc(Br)s1 (configuration not stated) | n | 75.2 | n | n | n
Cc1ccccc1C1C(C#N)=C2N=C(N)c3ccccc3N2C2=C1C(=O)CCC2 (configuration not stated) | 38.2 | n | n | n | n
COC(=O)c1cn(-c2ccc(-c3noc4c3C(=O)N(CC(=O)N3CCOCC3)CC4)cc2)nn1 | n | n | n | n | n
CCOC(=O)c1[nH]c(C)c(C(=O)NC2CCCC2)c1C | 56 | n | n | n | n
Cc1ccc(-c2csc3nc4cc(C(=O)NC5CCC(O)CC5)ccc4c(=O)n23)cc1 (configuration not stated) | n | n | n | n | n
CC(=O)NC(c1ccc(C(C)C)cc1)c1c(O)ccc2ccccc12 (configuration not stated) | n | 47 | n | n | n
O=C(CSc1nc2ccccc2nc1N1CCCCC1)N1CCN(S(=O)(=O)c2cc(Cl)ccc2Cl)CC1 | n | n | n | n | n
SMILES | NPR2 activator | NPR1 activator | KLK7 zymogen act | ADAM10 inh | ADAM17 inh
Cc1ccc(OCCOc2ccc(Cl)cc2Cl)c([N+](=O)[O-])n1 | n | 47.9 | n | n | n
COc1ccc(Nc2c(-c3ccco3)nc3ccc(C)cn23)cc1 | 36 | n | n | n | n
O=C(OCCN1CCN(C2CN(Cc3cn(Cc4ccccc4F)nn3)S(=O)(=O)C2)CC1)c1cc2ccccc2o1 (configuration not stated) | n | n | n | n | n
Cc1cccc(-n2c(SCC(=O)O)nc3sc4c(c3c2=O)CCCC4)c1 | 45 | n | n | n | n
CC(=O)Nc1cc(-c2cccc(N)c2)cn2c(-c3ccc(C(C)=O)cc3)cnc12 | 34.5 | n | n | n | n
CCOc1ccc(C2C(C(=O)c3ccc(C)o3)=C(O)C(=O)N2c2nc(C)c(C(=O)OC)s2)cc1 (configuration not stated) | n | 44.4 | n | n | n
COc1ccc(CNC(=O)c2cccc3c(-c4cccc(C(N)=O)c4)coc23)cc1OC | 37.7 | n | n | n | n
CCn1c(SCC(=O)Nc2ccccc2-c2ccccc2)nnc1-c1ccc(Cl)cc1 | n | n | n | n | n
COc1ccc(CNS(=O)(=O)/C=C/c2ccccc2CNC(=O)OC(C)(C)C)cc1 | n | n | n | n | n
O=C(Nc1ccc(Br)cc1)OCCN1CCCC12CCC(c1ccccc1)CC2 (configuration not stated) | n | n | x | n | n
C=CC[C@@H](Cc1ccc(F)cc1)C(=O)OC[C@@H]1CCCN1C(=O)[C@H](CC=C)CC(=O)N[C@H](CO)Cc1ccccc1 | n | n | n | n | 15
COC(=O)c1ccc(-c2nc3cc(Cl)c(N)cc3s2)cc1 | n | 51 | n | n | n
OCCNc1nc(Nc2ccccc2OC(F)(F)F)nc(N2CCCC2)n1 | n | n | n | n | n
Cc1ccc(C2=CC(c3ccccc3)n3ncnc3N2)cc1 (configuration not stated) | n | n | 53.4 | n | n
C#CCN1CC(N(C)CCOC(=O)c2ccc(OC)c(OC)c2)CS1(=O)=O (configuration not stated) | n | n | n | n | n
COc1ccc(N2CCN(CCCNC(=O)CCc3ccc(F)cc3)CC2)cc1 | n | n | n | n | n
Brc1ccc(Cn2c(-c3cncs3)nc3ccccc32)cc1 | n | 53.2 | n | n | n
Cc1ccc(Nc2nc(N)nc(CSC(=S)N3CCN(c4ccccc4)CC3)n2)cc1 | n | n | n | n | n
O=C(Nc1ccc2c(c1)OCO2)c1cccc(F)c1 | n | n | n | n | n
O=C(CCN1CCN(c2ccc([N+](=O)[O-])cc2)CC1)c1ccc(Cl)cc1 | n | 63.2 | n | n | n
COC(=O)[C@H](CC(C)C)N(CCc1cn(Cc2ccccc2)nn1)S(=O)(=O)c1ccc(F)cc1Br | n | n | n | n | n
O=C(C1=C[C@H](c2csc3ccccc23)C[C@H](OCc2ccc(CO)cc2)O1)N1CCN(Cc2ccc3c(c2)OCO3)CC1 | n | n | n | 21.5 | n
C[C@H](NC(=O)c1nc[nH]c1C(=O)NCC(=O)OC(C)(C)C)C(=O)OC(C)(C)C | n | n | n | n | n
CCc1nc2ccc(C(=O)Nc3cc(-c4ccccc4)ccc3OC)cn2c1N(C)Cc1ccc(OC)cc1 | n | n | n | n | n
O=C(Oc1cc2oc(=O)cc(-c3ccccc3)c2cc1Cl)C1CCCCC1 | n | n | 37.4 | n | n
